Screening data from PubChem.
TEAD-YAP block: TEAD-YAP interaction inhibition; HEK-TIYL cells, TEAD-Gal4/YAP UAS-luciferase luminescence; inhibition, % at 9.12 µM; 1.4% of 640,000 active; AID 1259422; in the data active = inhibition above about 32%
GPR151 ag: activators of human GPR151; PathHunter beta-arrestin GPR151 cells, luminescence; 1% of 650,000 active; activation, % at 11.2 µM; Q8TDV0; in the data active = activation above about 4.9%
MITF inh: human MITF inhibition, primary screen | O75030 | AlphaScreen MITF homodimerization, bead proximity signal | inhibition, % at 2.6 µM | 0.91% of 650,000 active | AID 1259374; in the data active = inhibition above about 50%
FBW7 act: human FBW7 E3 ligase activation, primary screen | Q969H0 | AlphaScreen FBW7–phospho-cyclin E peptide binding, activator screen | normalized activity (activation), % at 26.1 µM | 0.13% of 650,000 active | AID 1259310; in the data active = normalized activity above about 1.9%;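 note: purified mutant Fbw7 with reduced substrate affinity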
Target sequence (Q969H0 whole entry, looked up): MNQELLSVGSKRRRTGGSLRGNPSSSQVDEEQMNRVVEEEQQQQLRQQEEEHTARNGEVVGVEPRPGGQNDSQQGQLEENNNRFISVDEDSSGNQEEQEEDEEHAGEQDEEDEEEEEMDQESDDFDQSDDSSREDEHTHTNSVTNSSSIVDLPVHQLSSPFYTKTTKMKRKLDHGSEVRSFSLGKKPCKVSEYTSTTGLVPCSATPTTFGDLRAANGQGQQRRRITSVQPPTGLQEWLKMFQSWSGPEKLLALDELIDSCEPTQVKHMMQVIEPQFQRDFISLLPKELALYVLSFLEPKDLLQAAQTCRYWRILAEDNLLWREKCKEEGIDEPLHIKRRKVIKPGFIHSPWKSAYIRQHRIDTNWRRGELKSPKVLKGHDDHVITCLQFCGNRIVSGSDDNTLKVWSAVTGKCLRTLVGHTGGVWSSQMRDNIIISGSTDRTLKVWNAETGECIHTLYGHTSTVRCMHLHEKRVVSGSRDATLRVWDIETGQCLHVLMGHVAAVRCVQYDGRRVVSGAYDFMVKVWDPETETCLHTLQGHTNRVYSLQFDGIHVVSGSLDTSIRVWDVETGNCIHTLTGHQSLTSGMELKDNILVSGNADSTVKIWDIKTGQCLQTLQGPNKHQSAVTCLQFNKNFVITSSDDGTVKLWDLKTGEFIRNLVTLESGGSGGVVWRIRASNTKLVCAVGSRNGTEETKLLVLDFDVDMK
Each line names hits and unclear results; the compound was inactive in the other large screens; ! = a repeat was not active. Compounds with a hit are over-represented: about 3.5% of the library has one in this group of screens.

CCOC(=O)C1=C(C)NC2=C(C(=O)CC(c3cccs3)C2)C1c1ccc(C)s1 (configuration not stated)	none
Cc1cc(C(=O)CSc2nnc3ccccn23)c(C)n1-c1ccc(Br)cc1	none
CCOc1cc(CNCCO)ccc1OCc1ccccc1	none
OCCN1CCN(C(c2ccc(Cl)cc2)c2ccc3cccnc3c2O)CC1 (configuration not stated)	TEAD-YAP block 74
COc1ccc(CC(=O)Nc2ccc(C)c(C)c2)cc1OC	none
CCOC(=O)c1c(NC(=O)COc2ccc(F)cc2F)sc2c1CCC(CC)C2 (configuration not stated)	none
Cc1ccc(C(=O)Nc2ccc(O)cc2C(=O)O)cc1	none
Cn1cnnc1-c1ccc(Nc2ncc(F)c(-c3cc(F)cc(N4CCOCC4)c3)n2)cc1	TEAD-YAP block 72
COc1cn(CC(=O)Nc2cccc(C)c2)c(CSc2ncccn2)cc1=O	none
CCN(CC)c1ccc2cc(-c3nc4ccccc4n3C)c(=O)oc2c1	TEAD-YAP block 33
CSc1ccc(/C=C2\C(=O)ON=C2C)cc1	MITF inh 79
O=C(Nc1cnc2ccccc2c1)c1ccc([N+](=O)[O-])cc1Cl	TEAD-YAP block 49
COc1ccc(C(=O)Nc2cc3c(ccc4ccccc43)oc2=O)cc1OC	none
CCOc1c(Cl)cc(C(=O)NC(C)(C)C)cc1Cl	none
COc1ccc(C(C#N)N2CCCCCC2)cc1OC (configuration not stated)	FBW7 act 2.0
COc1cccc(C(=O)NC(c2ccco2)c2cc(Cl)c3cccnc3c2O)c1 (configuration not stated)	TEAD-YAP block 79
CCOc1ccccc1CN1CCN(Cc2cc(=O)c3ccccc3[nH]2)CC1CCO (configuration not stated)	TEAD-YAP block 48
COc1ccc(CC(=O)Nc2cc(NC(=O)c3cccs3)ccc2C)cc1OC	TEAD-YAP block 32
COc1cc(Nc2ncc(C)c(Nc3ccccc3)n2)cc(OC)c1OC	TEAD-YAP block 34
COc1ccc(NC(=O)C2CC(=O)N(Cc3ccc(Cl)cc3)C(=Nc3ccc(F)cc3)S2)cc1 (configuration not stated)	none
CCc1ccccc1NC(=O)c1ccc(F)c(S(=O)(=O)N2CCN(c3cccc(C)c3)C(C)C2)c1 (configuration not stated)	TEAD-YAP block 35
Oc1ccc(/C=N/Nc2ncc(C(F)(F)F)cc2Cl)c(O)c1O	MITF inh 66
Cc1ccc(N2CC(NC(=O)c3ccccc3C(F)(F)F)CC2=O)cc1C (configuration not stated)	none
C=CCNC(=O)/C(C#N)=C/c1c(Oc2ccccc2C)nc2c(C)cccn2c1=O	TEAD-YAP block 40.7
Nc1nncn1C(=O)c1cc(Cl)ccc1Cl	none
CN(C)c1ncc(/C=C2/C(=O)NC(=O)N(Cc3ccco3)C2=O)cn1	MITF inh 79
COc1ccc(OC)c(S(=O)(=O)NCc2cccnc2)c1	none
CC(C)c1ccc2oc(-c3ccc(N)cc3O)nc2c1	TEAD-YAP block 87
O=C(Cc1ccccc1)Nc1cccc(-c2nnc(-c3cccc(NC(=O)Cc4ccccc4)c3)o2)c1	none
CCOC(=O)c1c(N)sc(C(=O)Nc2ccc(C)c(Cl)c2)c1C	TEAD-YAP block 34.8
CC(=O)Nc1ccc(C2NN=C(c3ccccc3)S2)cc1 (configuration not stated)	none
COc1ccc(CCNc2cc(Nc3cnccn3)ncn2)cc1	none
CC1CCc2sc(NC(=O)c3cc(Cl)ccc3[N+](=O)[O-])c(C#N)c2C1 (configuration not stated)	TEAD-YAP block 51.0
O=[N+]([O-])/C(C(Cl)=C(Cl)Cl)=C1\NCCCS1	none
CCN(CC)c1ccc(/C=C2/C(=O)NC(=S)N(Cc3ccco3)C2=O)cc1	MITF inh 75
O=C(Nc1ccc(Br)cc1C(=O)c1ccccc1)c1ccc(Nc2nc(-c3ccccc3)c3cc(Cl)ccc3n2)cc1	none
Cc1ccc(-c2ncn(-c3ccc(Nc4ncc5ccc(-c6cn[nH]c6C)cc5n4)cc3)n2)cn1	TEAD-YAP block 43
NC(=O)CCC(NC(=O)NC1CCCCC1)C(=O)O (configuration not stated)	FBW7 act 2.1
CCOc1ccc(/C=N/Nc2ncc(Br)cn2)c(O)c1	none
COC(=O)c1c(NC(=O)c2ccc(OC)c(Br)c2)sc2c1CCCC2	none
O=C(O)CCC(=O)Nc1cccc(-c2nc3cc4ccccc4cc3[nH]2)c1	TEAD-YAP block 34
Cc1cc(NC(=O)COC(=O)c2cc3ccccc3cc2N)c([N+](=O)[O-])cc1C	none
COc1ccccc1C(=O)NNC(=S)NC(=O)c1ccc(Cl)cc1Cl	FBW7 act 5.1
Cc1ccccc1-n1c(SCC(=O)Nc2nccs2)nnc1-c1ccccn1	TEAD-YAP block 37
O=c1c2sc(=S)n(Cc3ccco3)c2nc(SCc2ccc(F)cc2Cl)n1-c1ccc(F)cc1	none
Cc1nc(/C=C/c2ccc(Cl)cc2)sc1C(=O)O	TEAD-YAP block 59.6
CC(=O)Nc1ccc(NC(=O)c2ccccc2)c(C)c1	FBW7 act 12
O=C(CNCc1ccco1)Nc1cccc(OC(F)(F)F)c1	none
CCN=c1scc(-c2ccccc2)n1/N=C/c1ccccn1	TEAD-YAP block 55.1
COC(CNc1cc(-c2ccccn2)nc(-c2ccccc2)n1)OC	none
Cc1ncn(-c2ccc(Nc3ncc4cccc(-c5ccccn5)c4n3)cc2)n1	TEAD-YAP block 42
CCCOc1ccc(C2NC(=O)NC(C)=C2C(=O)OC2CCCCCC2)cc1 (configuration not stated)	none
COc1cccc(-n2cc(C(=O)N(C)c3cc(C)ccc3OC)c3ccccc3c2=O)c1	none
COc1cc(Nc2nc(C)cc(Nc3ccccc3)n2)cc(OC)c1OC	TEAD-YAP block 46
C=CCNC(=O)C(C)N(c1ccc(C)cc1)S(C)(=O)=O (configuration not stated)	none
CCCN(CCC)C(=O)CSc1nc2n[nH]c(C)c2c(=N)n1-c1cccc(C)c1	none
Cc1ccc(N2C(=O)CC(Sc3ccc(F)cc3)C2=O)cc1 (configuration not stated)	none
COc1cc(-c2nc(Nc3ccc(C)cc3)c3ccccc3n2)cc(OC)c1OC	TEAD-YAP block 55
Cc1ccc(-n2nc3c(c2NC(=O)CCC2CCCC2)CSC3)cc1	none
CCOc1ccc(C2=NC(c3ccc(F)c(Br)c3)NC(c3cc(Br)ccc3O)C2)cc1 (configuration not stated)	none
CCOc1ccc(-c2nc(CSCC(=O)NCCN3CCCC3)c(C)o2)cc1	TEAD-YAP block 34
Cc1ccc(OCC(=O)c2ccc(O)cc2O)cc1	none
Cc1cccc(-n2ncc3c(=O)n(CC(=O)NCc4ccco4)cnc32)c1C	none
N/C(=N\OC(=O)/C=C/c1ccc(Br)cc1)c1ccccn1	TEAD-YAP block 39.2
Cc1cccc(C)c1OCC(=O)N/N=C/c1ccccc1F	TEAD-YAP block 36.7
CC(=O)O[C@H]1C(=O)[C@@]2(C)[C@H]([C@H](OC(=O)[14c]3[14cH][14cH][14cH][14cH][14cH]3)[C@]3(O)C[C@H](OC(=O)[C@H](O)[C@@H](NC(=O)c4ccccc4)c4ccccc4)C(C)=C1C3(C)C)[C@]1(OC(C)=O)CO[C@@H]1C[C@@H]2O	none (no result: TEAD-YAP block)
COc1ccc(OCc2cc(C(=O)N3CCCCC3CO)no2)c(Cl)c1 (configuration not stated)	none
COc1ccc(C(=O)N/N=C/c2cc(OC)c(O)c(OC)c2)cc1OC	none
Nc1ccc(OCc2ccc(COc3ccc(N)cc3)cc2)cc1	FBW7 act 17
CC1=C(C#N)C(=O)NC(=O)/C1=C\c1ccc(-c2ccc(C(=O)O)c(Cl)c2)o1	MITF inh 58
Oc1c(Cl)cc(Cl)c2cccnc12	none
C[Si](C)(C)c1nnn(-c2ccc(Nc3nccc(-c4cccc(NS(C)(=O)=O)c4)n3)cc2)c1N1CCOCC1	TEAD-YAP block 32.7
Cc1ccc2c(c1)C1(NN=C(c3ccccc3O)S1)C(=O)N2 (configuration not stated)	TEAD-YAP block 54
O=C(COC(=O)C1c2ccccc2Oc2ccccc21)c1ccc[nH]1	none
CNC(=O)/C(=C/c1ccc(Br)cc1)NC(=O)c1ccccc1	none
